Data on 100 compounds can be found in PubChem BioAssay AID1006 (Sanford-Burnham Center for Chemical Genomics, 2008).

About 3,000 (1.5%) of roughly 200,000 compounds were called active. The full list was thinned out, with actives kept by preference. Values without a mark were called inactive.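 Rule for the calls: active = inhibition above about 50% when tested at 10 µM (limit read from the data); inactive = the rest.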

In the assay the target is Luciferin 4-monooxygenase (Photinus pyralis) (UniProt P08659). As to the kind of experiment: firefly luciferase enzyme inhibitors, primary screen, artefact control for luciferase-based inhibitor screens, biochemical, luminescence, ATPLite (AID 1006). To be noted: 10 min, at 10 µM, hits give high values. A general note: In ATP-based viability assays light output follows the ATP content of the culture.
Luciferin 4-monooxygenase (Photinus pyralis), sequence (P08659 whole entry, looked up): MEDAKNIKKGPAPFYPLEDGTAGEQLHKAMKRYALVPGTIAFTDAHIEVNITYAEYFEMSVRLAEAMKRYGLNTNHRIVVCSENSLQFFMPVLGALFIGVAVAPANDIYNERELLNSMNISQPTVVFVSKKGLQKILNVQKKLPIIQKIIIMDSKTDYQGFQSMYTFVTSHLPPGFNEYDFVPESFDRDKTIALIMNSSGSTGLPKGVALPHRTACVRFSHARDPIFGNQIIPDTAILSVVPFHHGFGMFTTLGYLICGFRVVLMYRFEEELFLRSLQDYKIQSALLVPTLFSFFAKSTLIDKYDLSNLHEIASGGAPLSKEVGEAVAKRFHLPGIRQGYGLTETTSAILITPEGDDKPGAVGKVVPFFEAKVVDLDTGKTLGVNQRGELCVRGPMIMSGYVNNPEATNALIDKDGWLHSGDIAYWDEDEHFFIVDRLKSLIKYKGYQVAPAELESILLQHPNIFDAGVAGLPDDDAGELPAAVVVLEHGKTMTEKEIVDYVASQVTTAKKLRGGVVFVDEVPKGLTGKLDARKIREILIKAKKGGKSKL
By inhibition is commonly meant the drop in the measured response relative to a control, in per cent. As for `CCOC(=O)c1sc(NC(=O)CSc2nc(O)c(Cc3ccccc3)c(=O)[nH]2)nc1C`, the inhibition is 72.8% (active).

With `CC(C)c1cc(NCc2ccccn2)n2c(nc3ccccc32)c1C#N`, the inhibition is -5.4%.

For `Cc1ccc(-c2cc(C(F)(F)F)n3ncc(C(=O)N4CCCCC4c4cccnc4)c3n2)cc1` (stereo not given), the inhibition was -6.3%.

For `Cn1c(=NC(=O)CSCC(=O)N2CCOCC2)sc2ccccc21`, the inhibition was -1.3%.

`NC(=O)Nc1ccccc1C(=O)NCCc1ccccc1`: the inhibition was 2%.

Regarding `CCN(CC)CCNC(=O)c1ccc(NC(=O)c2c(F)cccc2Cl)cc1`, the inhibition is -2%.

Consider `O=C(/C=C/c1ccc2c(c1)OCO2)NCc1ccc(F)cc1`, for which the inhibition is 1.2%.

Regarding `NC(=O)Cc1nc2scc(-c3ccc(Cl)cc3)c2c(=O)[nH]1`, the inhibition is -1.4%.

As to `O=C(O)/C=C/c1ccc(OCCCF)cc1`, the inhibition was -2.5%.

On to `COc1cc(NC(=S)NNC(=O)CC(C)C)c(OC)cc1Cl`, for which the inhibition was -8.4%.

Take `CCOc1ccc(S(=O)(=O)Nc2nccs2)cc1`: the inhibition is -7.4%.

For `CC(=O)c1c(-c2ccccc2)c2ccccc2[nH]c1=O`, the inhibition is -6.4%.

On to `O=C(Nc1ccn(Cc2ccccc2)n1)c1cccc(F)c1`, for which the inhibition was 64.2% (active).

On to `CC(=O)Nc1cccc(-c2nc3ccccc3s2)c1C`, for which the inhibition is 52% (active).

Turning to `CCCC(=O)N=c1sc2cccc(F)c2n1C`, the inhibition is 7%.

On to `CCc1cc2c(=O)c(-c3ccon3)c(N)oc2cc1OC`, for which the inhibition was 59.4% (active).

Consider `COc1cccc(C(=O)Nc2ccc(N3CCCC3)cc2)c1`, for which the inhibition is 67.6% (active).

As to `COc1ccccc1C(=O)Oc1ccc(N2C(=O)CCC2=O)cc1`, the inhibition is -2.3%.

Turning to `O=C(NNc1cc(Cl)ccc1Cl)c1cccnc1Cl`, the inhibition is -7.9%.

Take `CCN(c1ccccc1)S(=O)(=O)c1ccc2[nH]c(=O)[nH]c2c1`: the inhibition is -6%.

`C/C(=N/N1CCN(Cc2cccc3ccccc23)CC1)c1cccnc1`: the inhibition was -5.7%.

For `Cc1cc(/C=C2/C(=N)N3C(=NC2=O)SN=C3S(C)(=O)=O)c(C)n1-c1ccccc1`, the inhibition is 89.9% (active).

`Cc1ccc(C(=O)N/C(=C/c2cccs2)C(=O)NCC2CCCO2)cc1` (stereo not given): the inhibition is 0.4%.

Regarding `COc1cccc(-c2nc(S(=O)(=O)c3ccccc3)c(N3CCOCC3)o2)c1`, the inhibition was -0.7%.

In the case of `O=C(Cc1ccc(Cl)cc1)NCc1nc(-c2ccccc2)no1`, the inhibition was -3.2%.

Consider `Cc1cccc(C)c1NC(=O)C1(C)c2cccc[n+]2CC(=O)N1Cc1cccs1` (stereo not given), for which the inhibition was 0.5%.

In the case of `COc1ccc(-c2nc3cc([N+](=O)[O-])ccc3o2)cc1OC`, the inhibition was 2.5%.

For the compound `CCc1cccc(C)c1NC(=S)N(CCCN1CCN(C)CC1)Cc1cccs1`, the inhibition was -0.5%.

For the compound `Cc1ccc(S(=O)(=O)Nc2nc(N)n(-c3ccccc3)n2)cc1`, the inhibition was -5.1%.

As to `O=C(Nc1ccn(Cc2ccccc2)n1)c1n[nH]c([N+](=O)[O-])c1Cl`, the inhibition is 83% (active).

For `CNC(=O)COC(=O)c1cc(-c2ccc(OC)cc2)nc2ccccc12`, the inhibition is 54.2% (active).

Regarding `C/C(=N\N=C(N)N)c1ccc(Cl)cc1`, the inhibition was -7.1%.

`Cc1cc(C(=O)N/N=C/c2ccc(N3CCOCC3)cc2)c(C)o1`: the inhibition was 50.7% (active).

As for `COc1ccccc1N1CCN(CC(=O)NCCc2ccc(S(N)(=O)=O)cc2)CC1`, the inhibition was -3%.

As for `CC(Oc1ccccc1)C(=O)Nc1oc(-c2ccco2)c(-c2ccco2)c1C#N` (stereo not given), the inhibition was -6.2%.

As for `CC1=NN(C(=O)c2ccc(Br)cc2)C(O)(c2ccccc2)C1` (stereo not given), the inhibition was -3.1%.

For `OCCNc1nc2ccccc2[nH]1`, the inhibition is -5.9%.

On to `Cc1cc(C)cc(C(=O)N(CCc2ccccc2)C2=CC3CCC(C2)N3C)c1` (stereo not given), for which the inhibition was -2.2%.

With `CCc1cc2c(=O)c(-c3nc4ccccc4n3C)c(CCCC(=O)O)oc2cc1OC(=O)C(C)(C)C`, the inhibition was 2.4%.

In the case of `Cn1cnnc1SCC(=O)NNC(=O)COc1ccc(Br)cc1`, the inhibition is 3.3%.

Regarding `COc1ccc(-c2cc3ccc(OCc4nn[nH]n4)cc3oc2=O)cc1`, the inhibition was 81.4% (active).

On to `O=C(Oc1ccccc1Cl)c1ccc(N2CCOCC2)c([N+](=O)[O-])c1`, for which the inhibition was -14.3%.

Consider `CCOC(=O)c1c(C)[nH]c2c1-c1ccccc1C(=O)C2=O`, for which the inhibition was -5.3%.

With `CCc1ccc(Oc2nc([N+](=O)[O-])nn2C)cc1`, the inhibition is -9.5%.

Consider `COc1ccc(OC)c(N=Cc2c(O)[nH]c3ccccc23)c1`, for which the inhibition was 0.1%.

Consider `Cc1nnc(SCC(=O)NNC(=O)c2ccc(Cl)cc2)n1CC1CCCO1` (stereo not given), for which the inhibition was -8.3%.

For the compound `CN(C)C=NC(=O)c1cccn1-c1ncc(C(F)(F)F)cc1Cl`, the inhibition was -1.5%.

`COc1ccc(OCc2cccc(C(=O)N3CCCC3)c2)cc1`: the inhibition was 52.1% (active).

For `CCCOC(=O)Nc1ccccc1C(N)=O`, the inhibition is -2.5%.

In the case of `N/C(=N\OC(=O)c1ccc2c(c1)OCO2)c1ccc(Br)cc1`, the inhibition was 60.6% (active).

Turning to `O=C(Nc1ccc(Cl)cn1)c1ccc2c(c1)OCCO2`, the inhibition was 82.7% (active).

`CC(C)CC(=O)NC(=S)NCc1ccccc1`: the inhibition is -3.5%.

For `C1=C(CCNc2ncnc3c2cnn3-c2ccccc2)CCCC1`, the inhibition was 10.5%.

`Cc1ccc(-c2cc(C(=O)N/N=C/C=C/c3ccco3)c3ccccc3n2)cc1C`: the inhibition is 73.1% (active).

As for `CN(c1nc2ccccc2n2c(-c3ccco3)nnc12)S(=O)(=O)c1ccccc1`, the inhibition is -2.9%.

Consider `Cc1cccc(NC(=O)Nc2ccc3c(c2)OCO3)n1`, for which the inhibition was 55% (active).

Turning to `CCN(CC)c1ccc(/C=N/Nc2nc(C)cc(=O)[nH]2)cc1`, the inhibition was 26.8%.

In the case of `CCCOC(=O)C1=C(C)NC2=C(C(=O)C(C(=O)OC)C(C)C2)C1c1ccc(N(C)C)cc1` (stereo not given), the inhibition was 0.8%.

With `O=C(CSc1nc(O)c(Cc2ccccc2)c(=O)[nH]1)Nc1nc2c(s1)CCCC2`, the inhibition is -3%.

As for `CCN(CC)c1ccc(C(=O)N/N=C/c2ccc(N3CCOCC3)cc2)cc1`, the inhibition was -7%.

Turning to `CN(c1cccc(NC(=O)Nc2ccc(Cl)cc2)c1)S(C)(=O)=O`, the inhibition was 50.6% (active).

Regarding `CS(=O)(=O)Nc1cccc(-c2cn3ccccc3n2)c1`, the inhibition is 16.8%.

As to `O=C(Nc1cccnc1)c1cccc(S(=O)(=O)N2CCCC2)c1`, the inhibition was -1.1%.

`NC(=O)Cc1ccc2sc(-c3ccccc3)nc2c1`: the inhibition is 65.2% (active).

As for `O=C(Oc1ccc([N+](=O)[O-])cc1)c1ccc2ccccc2n1`, the inhibition was 41.6%.

Regarding `N/C(=N\OC(=O)N1c2ccccc2Sc2ccccc21)c1ccc(Br)cc1`, the inhibition is -3.4%.

In the case of `Cc1cc(NC(=O)CSc2nc3ccccc3n2CC(C)C)no1`, the inhibition was -5.3%.

As for `C/C(N)=C(/C#N)C(=O)COC(=O)c1cc(-c2ccc(C)cc2)nc2ccccc12`, the inhibition was 12.9%.

For `CCOc1ccc2nc(C(=O)N3CCCC(C)C3)sc2c1` (stereo not given), the inhibition was 56% (active).

Turning to `CN(C)c1nccc(NCc2ccccc2)c1C#N`, the inhibition is -1.3%.

Take `Cc1cc(NC(C)C)n2c(nc3ccccc32)c1C#N`: the inhibition was -2%.

Regarding `Cn1c(=NC(=O)C2CC2)sc2cc(F)cc(F)c21`, the inhibition was 0.6%.

As for `O=C(O)/C=C/c1cn(-c2ccccc2)nc1-c1cccs1`, the inhibition was 18%.

Regarding `Cc1cc(=O)oc(C)c1C(=O)N1CCCCC1`, the inhibition was -6.7%.

With `Cc1cccc(-c2noc(-c3ccc(F)cc3)n2)c1`, the inhibition is 59.9% (active).

With `O=C(NC(Cc1c[nH]c2ccccc12)C(=O)O)/C(=C/c1ccco1)NC(=O)c1ccccc1` (stereo not given), the inhibition was -0.6%.

For `CC(=O)Nc1ccc(NC(=O)CSc2nnc(COc3ccccc3C)n2CC2CCCO2)cc1` (stereo not given), the inhibition is -2.3%.

Regarding `CCCCCC(=O)Nc1ccc2oc(-c3ccncc3)nc2c1`, the inhibition was -5.7%.

As for `O=C(Oc1cccnc1)c1cc2ccccc2oc1=O`, the inhibition is -6.1%.

With `CC(C)c1cc(C(N)=O)c(NC(=O)c2cccc(COc3ccc(Br)cc3)c2)s1`, the inhibition was -2.6%.

For the compound `c1ccc(Nc2nc(N3CCOCC3)c3ccccc3n2)cc1`, the inhibition was 2%.

For `COC(=O)CSc1nccc(-c2cccs2)n1`, the inhibition was 3.7%.

As to `Cc1nc2ccc(NC(=S)N3CCC(C)CC3)cc2nc1C`, the inhibition is -2.6%.

With `O=C(CCNS(=O)(=O)c1ccc(Br)s1)NCc1ccccc1Cl`, the inhibition was -3.8%.

On to `C/C(=N\OC(=O)c1ccccc1)c1c(C)nc2cc(C)ccn12`, for which the inhibition was -3.4%.

Turning to `Cc1cc(C(=O)N/N=C/c2ccccc2[N+](=O)[O-])c(C)o1`, the inhibition is 32.2%.

In the case of `Nc1nnc(SCC(=O)OCc2ccc(Cl)c(Cl)c2)s1`, the inhibition is -3.7%.

Take `COc1ccc(F)c(-c2nc(CN3CCC(c4ccccc4)CC3)c(C)o2)c1`: the inhibition was 0.5%.

`CC(=O)Nc1ccc(-c2csc(NC(=O)Nc3ccccc3)n2)cc1`: the inhibition is -0.4%.

In the case of `CCNc1nc(-c2cc3ccccc3o2)cs1`, the inhibition is 64.9% (active).

Regarding `CCOc1ccc(NC(=O)c2cc(C)nc3ccccc23)cc1`, the inhibition is -2.9%.

For the compound `O=C(OCc1ccc([N+](=O)[O-])cc1)c1ccccn1`, the inhibition was -6%.

In the case of `O=C(COc1cc(Cl)c(Cl)cc1Cl)NCCc1ccccn1`, the inhibition was 4.2%.

Regarding `O=C(NNC(=S)NC1CCCCC1)c1ccccc1Cl`, the inhibition was -0.5%.

With `CCCC(=O)Nc1cccc(-c2cn3ccsc3n2)c1`, the inhibition was 40%.

Turning to `O=C1c2cccnc2C(=O)N1Cc1cccs1`, the inhibition was -1.3%.

On to `COc1cccc(-c2nc3cc(C)ccc3o2)c1`, for which the inhibition is 82.8% (active).

Take `Cc1ccc(C)c(N2C(=O)CS/C2=N\NC(=O)c2ccccc2Cl)c1`: the inhibition is -0.5%.

In the case of `CCOc1ccc(C(=O)Nc2ccncc2)cc1`, the inhibition is 11.8%.

`O=C(c1cccc(F)c1)N1CCN(c2ccc([N+](=O)[O-])c3cccnc23)CC1`: the inhibition is -7.7%.
